Compounds without any hit were thinned out: in the full panel of roughly 83,000, 20% have a hit.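 Percent growth is the endpoint: 0 to 100 indicates growth inhibition (40 means 60% inhibition), 0 means no net growth, and negative values indicate cell death.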 Values without a mark were called inactive. Active and inactive are the calls of the source. How the source made its calls: active means growth percent below 10; inactive means the rest.
These compounds were tested on UACC-257 melanoma (assay: NCI-60 one-dose screen, 48 h (100 = growth as untreated, 0 = no growth, -100 = all killed)). Conditions: 10 µM unless noted.

| SMILES | growth |
| --- | --- |
| COC(=O)c1oc2c(C(=O)/C=C/c3ccc(OC)cc3)c(OCCN3CCOCC3)ccc2c1C | 55.5% |
| CN(C)c1ccc(/C=N/n2c(-c3cc(F)c(Cl)cc3Cl)nn(CN3CCOCC3)c2=S)cc1 | 91.9% |
| CS(=O)(=O)OCC(COS(C)(=O)=O)C(c1ccccc1)c1ccccc1 | 111% |
| Nc1ncnc2c1c(C(F)(F)F)cn2[C@@H]1O[C@H](CO)[C@@H](O)[C@H]1O | -5.51% (active) |
| Cc1nccc2c3ccc(OCc4cn(Cc5ccc(Br)cc5)nn4)cc3n(CCCc3ccccc3)c12 | 99.3% |
| [2H]c1nc(Nc2ncc(F)c(-c3cc(F)c4nc(C)n(C(C)C)c4c3)n2)c([2H])c([2H])c1CN1CCN(CC)CC1 | 72.3% |
| COc1cc(/C=C2/Oc3cc4occc4c(OC)c3C2=O)ccc1OCC(=O)Nc1ccncc1 | 104% |
| COc1ccc2c(c1)OC(N)=C(C#N)C2c1ccc(F)cc1 (stereo unspecified) | 51.7% |
| CCCCCCCCCCCCCCCCNc1ccccc1 | 82.3% |
| O=C(Nc1ccc(-n2ccc3c(NC(=O)c4ccccc4)ncnc32)cc1)c1cccc(C(F)(F)F)c1 | 60.8% |
| COc1ccc(/C(Cl)=N/N=C(\Cl)c2cc(OC)c(OC)c(OC)c2)cc1OC(C)=O | 84.6% |
| O=C1C(Cl)=C(Nc2ccccc2)C(=O)C(Cl)=C1Nc1ccccc1 | 107% |
| O=C(Nc1ccc(-n2cc(-c3ccncc3)c(-c3ccc(O)c(Cl)c3)n2)cc1)c1cc(C(F)(F)F)cc(C(F)(F)F)c1 | 77.1% |
| CCn1c(C)nc([N+](=O)[O-])c1Sc1nc(N)nc2nc[nH]c12 | 39.7% |
| Cc1cn(C2CC(N=[N+]=[N-])C(COP(=O)(O)OP(=O)(O)OP(=O)(O)O)O2)c(=O)[nH]c1=O (stereo unspecified) | 108% |
| COc1cc(/C=C\c2cc(/C=C\c3ccc(O)c(OC)c3)n(C(=O)CNc3ccccc3OC)n2)ccc1O | 85.5% |
| COc1ccc(Cl)cc1NC(=O)c1cc2c([nH]1)-c1nc(NC(=O)C(C)C)sc1CC2 | 92.7% |
| O=C(/C=C/c1ccco1)c1cccc(Nc2nc(Nc3ccccc3)nc(Nc3ccccc3)n2)c1 | 101% |
| O=C(Nc1ccc(-n2ccc3c(NC(=O)c4ccccc4)ncnc32)cc1)Nc1ccc(Cl)c(C(F)(F)F)c1 | 7.73% (active) |

| SMILES | growth |
| --- | --- |
| CN(C)CCCOc1c(Br)cc(/C=C/C(=O)N(C)CCc2cc(Br)c(OCCCN(C)C)c(Br)c2)cc1Br | 71.7% |
| C=C(C)[C@@H]1C/C=C(\COC(=O)[C@H](OC(C)=O)C(NC(=O)c2ccccc2)c2ccccc2)CC[C@H]2O[C@]2(C)CC/C=C(\C)CC1 (stereo partly specified) | 97.5% [5 µM] |
| COc1ccc(Cl)cc1NC(=O)c1cc2c([nH]1)-c1nc(NC(=O)C(C)(C)C)sc1CC2 | 94.4% |
| CC1CCC(C(C)C)C(NN)C1 (stereo unspecified) | 78.6% |
| Cl[C@@H]1CCO[C@H](c2cc3ccccc3c3ccccc23)C1 | 93.4% |
| C[C@]12CC[C@@H]3c4ccc(O)c(N)c4CC[C@H]3[C@@H]1CC[C@@H]2O | 82.5% |
| COc1ccc(/C=C/C(=O)c2ccc(-n3cc(CN4CCN(c5cc6c(cc5F)c(=O)c(C(=O)O)cn6C5CC5)CC4)nn3)cc2)cc1OC | 62% |
| COc1ccc(-c2nn(-c3ccc(NC(=O)c4ccc(Cl)c(C(F)(F)F)c4)cc3)cc2-c2ccncc2)cc1Cl | 51.2% |
| O=C(O)c1cc2ccccc2cc1Nc1ccccc1 | 4.2% (active) |
| COc1ccc(Cn2cc3c(c2-c2cc(OC)c(OC)c(OC)c2)CCc2c(CO)noc2-3)cc1 | 64.6% |
| COc1cc(C(=O)N2CCN(C(=O)c3cc(OC)c(OCc4ccccc4)cc3N)CC2)c(N)cc1OCc1ccccc1 | 98.5% |
| Nc1ccc(S(=O)(=O)Nc2ccnn2-c2ccccc2)cc1 | 103% |
| COc1ccc(-c2nnc(SCC(=O)Nc3ccc(C(=O)/C=C/c4ccccc4)cc3)o2)cc1OC | 105% |
| CCC(N)(C(=O)O)c1ccc(F)cc1 (stereo unspecified) | 86.2% |
| COc1ccc(-c2c(C#N)cnc(N)c2-c2nc3cc(C)c(C)cc3[nH]2)cc1 | 70% |
| CC(C)(C)NCC(O)COc1c(Br)c(Br)c(Br)c2c1OC(C)(C)C2 (stereo unspecified) | 107% |
| O=C1/C(=C/c2cccc3cnccc23)Cc2cc(F)ccc21 | 113% |
| COC(OC)C1(c2ccccc2)NC(=O)NC1=O (stereo unspecified) | 104% |
| c1cncc(-c2nc3ccccc3[nH]2)c1 | 27.7% |

These compounds were tested on M14 melanoma in the same assay as above. Conditions: 10 µM unless noted.

| SMILES | growth |
| --- | --- |
| COC(=O)c1oc2c(C(=O)/C=C/c3ccc(OC)cc3)c(OCCN3CCOCC3)ccc2c1C | 11.5% |
| CN(C)c1ccc(/C=N/n2c(-c3cc(F)c(Cl)cc3Cl)nn(CN3CCOCC3)c2=S)cc1 | 82.6% |
| CS(=O)(=O)OCC(COS(C)(=O)=O)C(c1ccccc1)c1ccccc1 | 106% |
| Nc1ncnc2c1c(C(F)(F)F)cn2[C@@H]1O[C@H](CO)[C@@H](O)[C@H]1O | 2.76% (active) |
| Cc1nccc2c3ccc(OCc4cn(Cc5ccc(Br)cc5)nn4)cc3n(CCCc3ccccc3)c12 | 103% |
| [2H]c1nc(Nc2ncc(F)c(-c3cc(F)c4nc(C)n(C(C)C)c4c3)n2)c([2H])c([2H])c1CN1CCN(CC)CC1 | 46.3% |
| COc1cc(/C=C2/Oc3cc4occc4c(OC)c3C2=O)ccc1OCC(=O)Nc1ccncc1 | 98.8% |
| COc1ccc2c(c1)OC(N)=C(C#N)C2c1ccc(F)cc1 (stereo unspecified) | 14.1% |
| CCCCCCCCCCCCCCCCNc1ccccc1 | 106% |
| O=C(Nc1ccc(-n2ccc3c(NC(=O)c4ccccc4)ncnc32)cc1)c1cccc(C(F)(F)F)c1 | 30.9% |
| COc1ccc(/C(Cl)=N/N=C(\Cl)c2cc(OC)c(OC)c(OC)c2)cc1OC(C)=O | 107% |
| O=C1C(Cl)=C(Nc2ccccc2)C(=O)C(Cl)=C1Nc1ccccc1 | 113% |
| O=C(Nc1ccc(-n2cc(-c3ccncc3)c(-c3ccc(O)c(Cl)c3)n2)cc1)c1cc(C(F)(F)F)cc(C(F)(F)F)c1 | 30.2% |
| CCn1c(C)nc([N+](=O)[O-])c1Sc1nc(N)nc2nc[nH]c12 | 8.02% (active) |
| Cc1cn(C2CC(N=[N+]=[N-])C(COP(=O)(O)OP(=O)(O)OP(=O)(O)O)O2)c(=O)[nH]c1=O (stereo unspecified) | 57.7% |
| COc1cc(/C=C\c2cc(/C=C\c3ccc(O)c(OC)c3)n(C(=O)CNc3ccccc3OC)n2)ccc1O | 35.4% |
| COc1ccc(Cl)cc1NC(=O)c1cc2c([nH]1)-c1nc(NC(=O)C(C)C)sc1CC2 | 101% |
| O=C(/C=C/c1ccco1)c1cccc(Nc2nc(Nc3ccccc3)nc(Nc3ccccc3)n2)c1 | 92.1% |
| O=C(Nc1ccc(-n2ccc3c(NC(=O)c4ccccc4)ncnc32)cc1)Nc1ccc(Cl)c(C(F)(F)F)c1 | 3.01% (active) |

| SMILES | growth |
| --- | --- |
| CN(C)CCCOc1c(Br)cc(/C=C/C(=O)N(C)CCc2cc(Br)c(OCCCN(C)C)c(Br)c2)cc1Br | -68.1% (active) |
| C=C(C)[C@@H]1C/C=C(\COC(=O)[C@H](OC(C)=O)C(NC(=O)c2ccccc2)c2ccccc2)CC[C@H]2O[C@]2(C)CC/C=C(\C)CC1 (stereo partly specified) | 34.3% [5 µM] |
| COc1ccc(Cl)cc1NC(=O)c1cc2c([nH]1)-c1nc(NC(=O)C(C)(C)C)sc1CC2 | 71.7% |
| CC1CCC(C(C)C)C(NN)C1 (stereo unspecified) | 102% |
| Cl[C@@H]1CCO[C@H](c2cc3ccccc3c3ccccc23)C1 | 95.3% |
| C[C@]12CC[C@@H]3c4ccc(O)c(N)c4CC[C@H]3[C@@H]1CC[C@@H]2O | 100% |
| COc1ccc(/C=C/C(=O)c2ccc(-n3cc(CN4CCN(c5cc6c(cc5F)c(=O)c(C(=O)O)cn6C5CC5)CC4)nn3)cc2)cc1OC | 28.2% |
| COc1ccc(-c2nn(-c3ccc(NC(=O)c4ccc(Cl)c(C(F)(F)F)c4)cc3)cc2-c2ccncc2)cc1Cl | 13.3% |
| O=C(O)c1cc2ccccc2cc1Nc1ccccc1 | 96.7% |
| COc1ccc(Cn2cc3c(c2-c2cc(OC)c(OC)c(OC)c2)CCc2c(CO)noc2-3)cc1 | 7.98% (active) |
| COc1cc(C(=O)N2CCN(C(=O)c3cc(OC)c(OCc4ccccc4)cc3N)CC2)c(N)cc1OCc1ccccc1 | 111% |
| Nc1ccc(S(=O)(=O)Nc2ccnn2-c2ccccc2)cc1 | 109% |
| COc1ccc(-c2nnc(SCC(=O)Nc3ccc(C(=O)/C=C/c4ccccc4)cc3)o2)cc1OC | 105% |
| CCC(N)(C(=O)O)c1ccc(F)cc1 (stereo unspecified) | 103% |
| COc1ccc(-c2c(C#N)cnc(N)c2-c2nc3cc(C)c(C)cc3[nH]2)cc1 | 51.2% |
| CC(C)(C)NCC(O)COc1c(Br)c(Br)c(Br)c2c1OC(C)(C)C2 (stereo unspecified) | -72.6% (active) |
| O=C1/C(=C/c2cccc3cnccc23)Cc2cc(F)ccc21 | 87.7% |
| COC(OC)C1(c2ccccc2)NC(=O)NC1=O (stereo unspecified) | 108% |
| c1cncc(-c2nc3ccccc3[nH]2)c1 | 99.7% |

Source: PubChem BioAssay (NCI)
